Many of the other results were omitted from the sample, so hits are more common in it than they were.
KDM5B inhibitor = KDM5B demethylase inhibition; Potency, µM (titrated, usually from 57.7 µM), actives largely listed as inhibitors; 220,000 compounds, 2.6% hits; Q9UGL1; KDM5B demethylase, FDH-coupled NADH fluorescence (FDH is formaldehyde dehydrogenase); AID 1347165; active = well fitted inhibition curve with a large enough effect; also: nearly all actives have a fitted effect of over 70% in size
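Compound dilutions met 200 nM (final) KDM5BΔAP for 10 min at room temperature before substrate addition. The substrate mix held 12.5 µM H3K4me3 with cofactors 25 µM α-ketoglutarate and 50 µM Fe²⁺. NADH signal gain over 30 min defined activity.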
Each line names hits and unclear results; the compound was inactive in the other large screens.

COCC(=O)NC[C@H]1C[C@@H]2CCN1C[C@@H]2c1cc(-c2ccccc2OC)nc(C)n1	KDM5B inhibitor 35µM
CN(C)c1ccc(C(=O)NC[C@H]2C[C@@H]3CCN2C[C@@H]3CN2CCN(c3ccc(F)cc3)CC2)cc1	none
Cn1nc(-c2ccc(F)cc2)cc1[C@H]1CN2CC[C@H]1C[C@@H]2CNC(=O)N1CCOCC1	none
Cc1cc2ccccc2n1CC(=O)NCC1(CC(=O)O)CCCCC1	none
COc1cc2c(cc1Oc1ccccc1)NC(=O)C21CCN(c2ncc(C(C)C)cn2)CC1	KDM5B inhibitor 28.2µM
COCC1CN(C)CC12CCN(Cc1ccncc1F)CC2 (stereo unspecified)	none
CCNC(=O)NC[C@H]1C[C@@H]2CCN1C[C@@H]2c1cc(-c2ccc(OC)c(OC)c2)nn1C	none
CCCS(=O)(=O)N1C[C@@H]2C[C@H](C1)c1ccc(-c3ccc4ccccc4c3)c(=O)n1C2	none
NCCc1cccs1	none
Cc1nc(-c2ccc(C(F)(F)F)cc2)cc([C@H]2CN3CC[C@H]2C[C@@H]3CNC(=O)C2CC2)n1	none
O=c1oc2ccccc2c(O)c1C(c1ccccc1)c1c(O)c2ccccc2oc1=O	none
O=C1CO[C@H]2CN(Cc3ccccn3)C[C@H]2N1c1ccccc1	none
COCCn1c(C)cc(C(=O)NC2CCc3nnc(C4CC4)n3CC2)c1C (stereo unspecified)	none
COc1cc2c(cc1Oc1ccccc1)NC(=O)C21CCN(Cc2cccc(O)c2)CC1	none
Cc1cc(C(F)(F)F)nn1CC(=O)N1[C@H]2CC[C@@H]1c1cnc(-c3ccc(F)cc3)nc1C2	none
Cc1c(C=O)c(C)n(C(C)C)c1C	none
Cc1nc(-c2ccc(C(F)(F)F)cc2)cc([C@H]2CN3CC[C@H]2C[C@@H]3CNC(=O)c2ccccc2C(=O)O)n1	none
COc1cc2c(cc1OCc1ccccc1)NC(=O)C21CCN(c2ccccn2)CC1	KDM5B inhibitor 25.1µM
COc1ccc(S(=O)(=O)NC[C@H]2C[C@@H]3CCN2C[C@@H]3CN2CCC(Cc3ccccc3)CC2)cc1	none
COc1ccc2[nH]c(C)c(CCNCc3ccccc3F)c2c1	none
CCCCc1cn(C[C@H]2CC3CCN2C[C@@H]3C(=O)NCc2ccco2)nn1 (stereo partly specified)	none
O=c1cccc2n1C[C@H]1C[C@@H]2CN(C[C@H]2CN3CC[C@H]2C[C@@H]3CNS(=O)(=O)c2ccccc2)C1	none
COc1ccc(-c2cc([C@H]3CN4CC[C@H]3C[C@@H]4CNC(=O)C3CCC3)nc(C)n2)cc1OC	KDM5B inhibitor 32µM
c1ccc(CCNCc2ccco2)cc1	none
COc1cccc(CC(=O)N2[C@H]3CC[C@@H]2c2cnc(-c4ccc(F)cc4)nc2C3)c1	none
COc1cc2c(cc1OCc1ccccc1)N([S+](=O)([O-])c1ccccc1C(F)(F)F)CC21CCN(C)CC1	none
N#Cc1cccc(-c2ccc3n(c2=O)C[C@H]2C[C@@H]3CN(C(=O)c3ccc(F)cc3)C2)c1	KDM5B inhibitor 32µM
COc1cc2c(cc1OC1CCCC1)NC(=O)C21CCN(C(=O)c2cccc(C#N)c2)CC1	none
FC(F)CN1CCNCC1	none
COc1cc2c(cc1Oc1ccccc1)NC(=O)C21CCN(c2nc(C)cnc2C)CC1	KDM5B inhibitor 31.6µM
O=C(Nc1cccc(F)c1)N1C[C@@H]2C[C@H](C1)c1c(-c3ccc(Cl)cc3)ccc(=O)n1C2	none
COCC1CN(C)CC12CCN(Cc1cccc(OC)n1)CC2 (stereo unspecified)	none
Cn1nc(-c2ccc3ccccc3c2)cc1[C@H]1CN2CC[C@H]1C[C@@H]2CNC(=O)N1CCOCC1	none
CCOc1cc(CNCCc2c[nH]c3ccc(OC)cc23)ccc1O	none
COc1ccccc1-c1cc([C@H]2CN3CC[C@H]2C[C@@H]3CNS(=O)(=O)c2ccc(NC(C)=O)cc2)n(C)n1	none
CCCCc1cn(C[C@H]2C[C@@H]3CCN2C[C@@H]3C(=O)Nc2nccs2)nn1	none
CC(C(N)=O)N1CCC2(CC1)C(=O)N(C)c1ccccc12 (stereo unspecified)	none
Cn1cc(CN2CCN(C(=O)Cc3ccccc3)CC2)ccc1=O	none
O=C1CO[C@H]2CN(Cc3ccco3)C[C@H]2N1Cc1ccccn1	none
N#Cc1cccc(-c2ccc3n(c2=O)C[C@H]2C[C@@H]3CN(C(=O)Nc3ccccc3)C2)c1	KDM5B inhibitor 35µM
Cc1ccc(C(=O)N2[C@H]3CC[C@@H]2c2cnc(-c4ccc(F)cc4)nc2C3)cn1	none
CC(C)C(C)NC(=O)COC(=O)c1cn(C)c2ccccc12 (stereo unspecified)	none
CCC(CC)c1cc([C@H]2CN3CC[C@H]2C[C@@H]3COC(=O)Nc2ccccc2)nc(-c2ccncc2)n1	none
COc1cc2c(cc1OCc1ccccc1)NC(=O)C21CCN(Cc2ccncc2)CC1	none
Cn1nc(-c2ccc(F)cc2)cc1[C@H]1CN2CC[C@H]1C[C@@H]2CNC(=O)Nc1cccc(C#N)c1	none
Cc1ccc(N2CC(C(=O)OCC(=O)Nc3ccc(C#N)c(Cl)c3)CC2=O)cc1 (stereo unspecified)	none
COc1cc2c(cc1OCc1ccccc1)NC(=O)C21CCN(Cc2c(C)noc2C)CC1	none
COc1ccccc1C1SCC(=O)Nc2c1c(C)nn2C (stereo unspecified)	none
COc1cccc(S(=O)(=O)N2[C@H]3CC[C@@H]2c2cnc(C)nc2C3)c1	none
CC(=O)NCCNC(=O)[C@H]1CN2CCC1C[C@@H]2Cn1cc(CSc2ccccc2)nn1 (stereo partly specified)	none
Cc1nc(-c2ccc(C(F)(F)F)cc2)cc([C@H]2CN3CC[C@H]2C[C@@H]3CNC(=O)CCC(=O)O)n1	none
C[N+](C)(C)CC1CC1	none
COc1ccccc1-c1cc([C@H]2CN3CC[C@H]2C[C@@H]3CNS(=O)(=O)c2ccc(NC(C)=O)cc2)nc(C)n1	KDM5B inhibitor 31.6µM
COc1ccc(C(=O)NC[C@H]2C[C@@H]3CCN2C[C@@H]3c2cc(-c3ccccc3Br)nc(C)n2)cc1	none
COCC1CN(C2CCC2)CC12CCN(Cc1cccnc1)CC2 (stereo unspecified)	KDM5B inhibitor 28µM
O=C1N(Cc2cccnc2)C[C@H]2CN(C3CCC3)CCN12	none
CC(=O)c1cn(C[C@H]2CC3CCN2C[C@@H]3C(=O)NC(C)C)nn1 (stereo partly specified)	none
COc1cc2c(cc1OCc1ccccc1)NC(=O)C21CCN(c2ccnc(C)n2)CC1	none
CCC(CC)COC(=O)C1=C(C)N[C@]2(C)C[C@H]1c1ccccc1O2	none
Cc1nc(-c2ccc(N(C)C)cc2)cc([C@H]2CN3CC[C@H]2C[C@@H]3CNC(=O)C(C)(C)C)n1	KDM5B inhibitor 32µM
COc1ccccc1-c1cc([C@H]2CN3CC[C@H]2C[C@@H]3CNC(=O)N2CCOCC2)n(C)n1	none
O=C1NCCCCCCN(Cc2cccnc2)[C@H]2CCC[C@@H]12	KDM5B inhibitor 7.94µM
COc1ccccc1-c1cc([C@H]2CN3CC[C@H]2C[C@@H]3COC(=O)NC(C)C)nc(C)n1	KDM5B inhibitor 39.8µM
O=c1c(C2CCCCC2)ccc2n1C[C@H]1C[C@@H]2CN(S(=O)(=O)c2ccccc2)C1	KDM5B inhibitor 31.6µM
Cn1nc(-c2ccc3ccccc3c2)cc1[C@H]1CN2CC[C@H]1C[C@@H]2CNS(=O)(=O)c1ccccc1	none
COc1ccc(-c2cc([C@H]3CN4CC[C@H]3C[C@@H]4CNC(=O)N3CCOCC3)nc(C)n2)cc1OC	KDM5B inhibitor 22µM
COc1cc2c(cc1CCc1ccccc1)N(C(=O)c1ccc3[nH]ccc3c1)CC21CCN(C(C)=O)CC1	none
O=C(NC1CCCCC1)N1C[C@@H]2C[C@H](C1)c1ccc(C3CCCCC3)c(=O)n1C2	KDM5B inhibitor 40µM
CN1C(=O)[C@H]2CN(Cc3ccc(Br)s3)C[C@H]2C1=O	none
COc1cc2c(cc1OC1CCCC1)NC(=O)C21CCN(C(C)=O)CC1	none
COc1ccc(-c2cn(C[C@H]3C[C@@H]4CCN3C[C@@H]4C(=O)NC(C)C)nn2)cc1	none
NC1CCCN(Cc2cccnc2)C1 (stereo unspecified)	none
O=C(Nc1ccc(=O)n2c1[C@@H]1C[C@@H](CN(S(=O)(=O)c3ccccc3)C1)C2)c1cncnc1	none

Source: PubChem BioAssay
